# PubChem BioAssay (NCATS)
# Results filed as inconclusive are left out. Where a call stands in place of a potency, no number is given. Unmarked numbers belong to inactive results. Active and inactive are the calls of the source. Calls come from the whole dose curve; as a rule, active = well fitted curve in the direction sought with a large enough effect; inconclusive = small, poorly fitted or top-dose-only effect, or another doubt; inactive = no such curve, though single readings can be large; an effect the other way counts as inactive or inconclusive.
# Legend:
# HEK293 = test: Cytotoxic Profiling of Annotated Libraries Using Quantitative High-Throughput Screening (AID 1296008); settings: Five cell lines viability, CellTiter-Glo ATP luminescence, 48-72 h; max response: hits give low values; note: nearly all actives have a fitted effect of over 60% in size; note: potency is the fitted concentration of half-maximal effect
# In short: (§1)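 Cytotoxicity was measured as CellTiter-Glo ATP luminescence, read after 10 min at room temperature. Compound treatment of the cells lasted 48 or 72 hr at 37 degrees Celsius in a qHTS format.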
# HaCat [1] = test: as above; settings: Five cell lines viability, CellTiter-Glo ATP luminescence, 48-72 h; max response: hits give low values
# In short: as §1
# KB-3-1 = test: as above; settings: Five cell lines viability, CellTiter-Glo ATP luminescence, 48-72 h; max response: hits give low values
# In short: as §1
# NIH3T3 = test: as above; settings: Five cell lines viability, CellTiter-Glo ATP luminescence, 48-72 h; max response: hits give low values
# In short: as §1
# HACAT [2] = test: qHTS assay to identify novel small-molecules to repurpose for Merkel cell carcinoma treatment (AID 1296009); settings: MCC and control cell lines, CellTiter-Glo viability, 72 h; series mostly up to 44.8 µM; note: nearly all actives have a fitted effect of over 60% in size
# In short: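 After compound transfer in DMSO, plates were kept 72 hr at 37 degree celsius. Luminescent ATP signal from CellTiter-Glo served as viability measure, normalized against DMSO and no-cell controls.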
# C33A = test: Primary qHTS to identify gynecologic anti-cancer compounds using libraries of approved drugs and bioactive compounds (AID 1345084); settings: Gynecologic cancer cell panel viability, ATPlite luminescence, 48 h; series mostly up to 57.5 µM; note: nearly all actives have a fitted effect of over 55% in size
# In short: (§2)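 Measured: luminescence after ATPlite addition (15 min, RT). Exposure: 48 h, 37 C, 5% CO2.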
# CASKI = test: as above; settings: Gynecologic cancer cell panel viability, ATPlite luminescence, 48 h; series mostly up to 57.5 µM
# In short: as §2
# Es-2 = test: as above; settings: Gynecologic cancer cell panel viability, ATPlite luminescence, 48 h; series mostly up to 57.5 µM
# In short: as §2
# HeLa = test: as above; settings: Gynecologic cancer cell panel viability, ATPlite luminescence, 48 h; series mostly up to 57.5 µM
# In short: as §2
# Hek293T = test: as above; settings: Gynecologic cancer cell panel viability, ATPlite luminescence, 48 h, control line for the selectivity index; series mostly up to 57.5 µM
# In short: as §2
# JEG-3 = test: as above; settings: Gynecologic cancer cell panel viability, ATPlite luminescence, 48 h; series mostly up to 57.5 µM
# In short: as §2
# CAOV3 = test: as above; settings: Gynecologic cancer cell panel viability, ATPlite luminescence, 48 h; series mostly up to 57.5 µM
# In short: as §2
smiles,measurement,setting,value
COc1cc(/C=C/C=O)cc(OC)c1O[C@@H]1O[C@H](CO)[C@@H](O)[C@H](O)[C@H]1O,max response,HEK293,-3.11%
same,outcome,HaCat [1],inactive
same,outcome,KB-3-1,inactive
same,max response,NIH3T3,-71.2%
same,Potency,HACAT [2],inactive
same,Potency,C33A,inactive
same,Potency,CASKI,inactive
same,Potency,Es-2,inactive
same,Potency,HeLa,inactive
same,Potency,Hek293T,inactive
same,Potency,JEG-3,inactive
C/C=C/c1ccc2c(c1)[C@@H](C)[C@H](c1ccc(O)cc1)O2,max response,HEK293,1.71%
same,outcome,HaCat [1],inactive
same,max response,KB-3-1,-2.15%
same,max response,NIH3T3,3.14%
same,Potency,HACAT [2],inactive
same,Potency,C33A,inactive
same,Potency,CASKI,inactive
same,Potency,Es-2,inactive
same,Potency,HeLa,inactive
same,Potency,Hek293T,inactive
same,Potency,JEG-3,inactive
CC1(C)CC[C@]2(C(=O)O[C@@H]3O[C@H](CO)[C@@H](O)[C@H](O)[C@H]3O)CC[C@]3(C)C(=CCC4[C@@]5(C)CC[C@H](O[C@@H]6O[C@H](C(=O)O)[C@@H](O)[C@H](O)[C@H]6O)[C@@](C)(CO)C5CC[C@]43C)C2C1 (some centres not stated),max response,HEK293,-6.82%
same,outcome,HaCat [1],inactive
same,max response,KB-3-1,-0.849%
same,max response,NIH3T3,-2.22%
same,outcome,HACAT [2],inactive [at 9.27 µM]
same,"activity change, negative = cytotoxicity",C33A,9.39% [at 11.6 µM]
same,"activity change, negative = cytotoxicity",CASKI,1.03% [at 11.6 µM]
same,"activity change, negative = cytotoxicity",Es-2,1.13% [at 11.6 µM]
same,"activity change, negative = cytotoxicity",HeLa,-10.8% [at 11.6 µM]
same,"activity change, negative = cytotoxicity",Hek293T,5.9% [at 11.6 µM]
same,"activity change, negative = cytotoxicity",JEG-3,-2.45% [at 11.6 µM]
C[C@@]12CC[C@@H]3[C@@](CC[C@H]4[C@@]3(C)CCC[C@@]4(C)C(=O)O)(CC1=O)C2,max response,HEK293,-6.36%
same,outcome,HaCat [1],inactive
same,max response,KB-3-1,1.35%
same,max response,NIH3T3,-5.17%
same,Potency,HACAT [2],inactive
same,Potency,C33A,inactive
same,Potency,CASKI,inactive
same,Potency,Es-2,inactive
same,Potency,HeLa,inactive
same,Potency,Hek293T,inactive
same,Potency,JEG-3,inactive
CC(C)c1cccc2c(-c3ccccc3)cc(-c3ccc(-c4ccc(C(=O)O)cc4)[nH]3)nc12,max response,HEK293,-107%
same,outcome,HaCat [1],inactive
same,max response,KB-3-1,-3.11%
same,max response,NIH3T3,-3.94%
same,Potency,HACAT [2],inactive
same,Potency,C33A,inactive
same,Potency,CAOV3,inactive
same,Potency,Es-2,inactive
same,Potency,HeLa,inactive
same,Potency,Hek293T,inactive
same,Potency,JEG-3,inactive
C[C@@H]1O[C@@H](O[C@H]2[C@@H]3C=CO[C@@H](O[C@@H]4O[C@H](CO)[C@@H](O)[C@H](O)[C@H]4O)[C@@H]3[C@@]3(CO)O[C@@H]23)[C@H](OC(=O)/C=C/c2ccccc2)[C@H](O)[C@H]1O,max response,HEK293,-1.51%
same,outcome,HaCat [1],inactive
same,outcome,KB-3-1,inactive
same,max response,NIH3T3,-1.15%
same,Potency,HACAT [2],inactive
same,Potency,C33A,inactive
same,Potency,CASKI,inactive
same,Potency,Es-2,inactive
same,Potency,HeLa,inactive
same,Potency,Hek293T,inactive
same,Potency,JEG-3,inactive
C/C=C/C1=CC2=C(CO1)C(=O)C(C)(O)C(OC(=O)c1c(C)cc(OC)cc1O)C2 (configuration not stated),Potency,HEK293,11.4 µM (active)
same,outcome,HaCat [1],inactive
same,max response,KB-3-1,3.88%
same,max response,NIH3T3,-6.89%
same,Potency,HACAT [2],inactive
same,Potency,C33A,inactive
same,Potency,CASKI,inactive
same,Potency,Es-2,inactive
same,Potency,HeLa,inactive
same,Potency,Hek293T,inactive
same,Potency,JEG-3,inactive
